An excerpt weighted towards active compounds, which were near 19% of everything screened.
KB-3-1 cytotox: KB-3-1 parental cell cytotoxicity | KB-3-1 viability, CellTiter-Glo ATP luminescence, 72 h | Potency, µM (top dose mostly 46.1 µM), hits mostly cytotoxic | hit rate 1.4% among 400,000 | AID 1347075; note: nearly all actives have a fitted effect of over 60% in size
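Multi-concentration cytotoxicity screen in KB-3-1 cells grown in DMEM lacking phenol red with 10% FBS. After 72 h at 37 °C with compound, ATP-dependent luminescence was recorded.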
HT1080 IDH1KD tx: toxicity to HT-1080 IDH1 knockdown cells (counter line); HT-1080 IDH1 knockdown viability, ATP luminescence, 48 h; Potency, µM (titrated, usually from 46.1 µM), for inactives: top-dose activity, negative = toxicity, most hits filed as cytotoxic; hit rate 2% among 360,000;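 note: 0% = DMSO wells and -100% = cell-free medium wells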
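Luminescent ATP read-out (CellTiter-Glo, 10 min at room temperature) after 48 h compound exposure at 37 °C gave viability of IDH1-knockdown HT-1080 cells. Activity was normalised to DMSO and cell-free wells, then fitted as concentration-response curves.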
TDP1 cell CPT: DT40-hTDP1 cell growth loss with CPT | chicken DT40 Tdp1-/-;hTDP1 cells + 20 nM CPT, ATP luminescence, 48 h | Potency, µM (top dose mostly 46.2 µM), inactives show at the top dose activity change, negative = growth inhibition, hits mostly inhibitors | hit rate 12% among 420,000; note: nearly all actives have a fitted effect of over 55% in size
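Chicken DT40 Tdp1-/- cells stably complemented with human TDP1 were seeded at 400 cells/well in medium containing 20 nM camptothecin, exposed to pin-transferred compounds, and grown at 37 °C for at least 48 hr. Viability was read as ATP luminescence.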
TDP1 cell noCPT: qHTS for Inhibitors of human tyrosyl-DNA phosphodiesterase 1 (TDP1): qHTS in cells in absence of CPT; DT40 Tdp1-/- hTDP1 cells, no CPT, ATP luminescence, 48 h; Potency, µM (top dose mostly 46.2 µM), for inactives: at the top dose activity change, negative = growth inhibition, actives largely listed as inhibitors; AID 686978, 2013; hit rate 15% among 420,000; note: nearly all actives have a fitted effect of over 55% in size
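Camptothecin absent (DMSO only). Human TDP1-complemented DT40 knockout cells, 400 cells/well, 37 °C for minimum 48 hr; ATP measured via CellTiter-Glo, 30 min dark incubation, luminescence.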
KB-V1 MDR tox: kills drug-selected multidrug resistant KB-V1 cells; KB-V1 MDR cells viability, CellTiter-Glo, 72 h; Potency, µM (highest dose often 46.1 µM), usual class: cytotoxic; AID 1347076; hit rate 3.4% among 400,000; note: nearly all actives have a fitted effect of over 60% in size
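Following 72 h at 37 degrees C with compound, KB-V1 cell viability was read by CellTiter-Glo luminescence, medium being phenol-red-free DMEM plus 10% FBS; concentration-response parameters came from normalized, curve-fitted qHTS data.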
HT1080NT lethal: kills 2HG-producing HT-1080-NT fibrosarcoma cells | hit rate 1.6% among 360,000 | HT-1080-NT fibrosarcoma viability, CellTiter-Glo ATP luminescence, 48 h | Potency, µM (series often up to 46.1 µM), for the others: top-dose activity, negative = less viability, most hits filed as cytotoxic;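 note: NT is the 2HG producing partner of a matched IDH1 knockdown line; 0% = DMSO-treated cells and -100% = media-only wells without cells; nearly all actives have a fitted effect of over 55% in size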
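Fibrosarcoma NT cells, 750 per well in 5% FBS RPMI, were exposed to compound for 48 hours. Viability: CellTiter-Glo luminescence.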
An asterisk follows results filed as active; i = inactive; ? = inconclusive; nt = not tested or not shown; [ ] = dose if it differs, or a comment. Calls come from the whole dose curve; as a rule, active = well fitted curve in the direction sought with a large enough effect; inconclusive = small, poorly fitted or top-dose-only effect, or another doubt; inactive = no such curve, though single readings can be large; an effect the other way counts as inactive or inconclusive. Unless noted, % is set by controls: 0 for no effect and ±100 for the full control effect; potency is the fitted concentration of half-maximal effect.

SMILES	KB-3-1 cytotox	HT1080 IDH1KD tx	TDP1 cell CPT	TDP1 cell noCPT	KB-V1 MDR tox	HT1080NT lethal
CCOC(=O)c1c(N)nn(C(=O)C(C)C)c1-c1ccccc1	i	-28%	?	13µM*	?	-4%
CCOC(=O)N(C)c1c(CC)nc2c(OCCOc3ccccc3)cccn12	i	21%	?	16µM*	?	11%
COc1cccc(CNC(=O)c2c(OC)cc(=O)n3c2CCN(C(=O)c2csc(C)n2)CC3)c1	nt	nt	0%	-1%	nt	nt
CC1(C(=O)NS(=O)(=O)c2ccccc2Cl)CCN1C(=O)CCc1ccccc1 (centres undefined)	i	24%	-11%	-4%	i	1%
CCCN1C(=O)NC2(O)C(=O)c3ccccc3C12O (centres undefined)	i	11%	-1%	3%	i	7%
CCc1cccc(NC(=O)C(NS(=O)(=O)c2ccc3nc(C)sc3c2)C(C)C)c1 (centres undefined)	i	nt	-8%	-19%	i	nt
COc1ccc(/C=C(\NC(=O)c2cccs2)C(=O)NN)cc1OC	i	-2%	11%	1%	i	-1%
COC(=O)c1ccc(NC(=O)c2c(NCc3cccc(F)c3)sc3c2CCCC3)cc1	i	nt	21µM*	16µM*	i	nt
CCCCCNC(=O)C1CCC(Cn2c(=O)c3sccc3n(CC)c2=O)CC1 (centres undefined)	i	nt	?	?	i	nt
CC(C)(C)c1cc(C(c2cccnc2)N2CCN(CCO)CC2)cc(C(C)(C)C)c1O (centres undefined)	i	5µM*	1.5µM*	2.3µM*	i	6.3µM*
COc1ccccc1OCCNC(=O)C(=O)c1c[nH]c2ccccc12	i	1%	-22%	-16%	i	0%
Cc1ccc(CNC(=O)CCCN2C(=O)COc3ccc(C)cc32)cc1	i	nt	?	?	i	nt
CCN(C(=O)c1cc2cc3ccc(OC)cc3nc2o1)c1cccc(C)c1	?	nt	23µM*	16µM*	?	nt
COc1cc2nc(N3CCCN(C)CC3)nc(NC3CCCCC3)c2cc1OC	nt	?	7.9µM*	8.9µM*	nt	18µM*
COCCCNC(=O)CCn1c(=O)c2ccccc2n(CC(=O)Nc2cc(Cl)ccc2OC)c1=O	i	nt	-10%	-27%	?	nt
COc1ccc(C#CC2=CC(=O)CC(C)(C)C2)cc1	i	-9%	?	?	i	-13%
COc1cc2nc(C3CC3)n(NC(=O)c3ccc(Cl)cc3)c(=O)c2cc1OC	?	?	?	23µM*	i	?
C=C(C)c1cccc(C(C)(C)NC(=O)Nc2nnc(C(C)C)s2)c1	i	1%	?	?	?	16%
NC(=O)c1nsc(C(=O)N(CC(=O)NC2CCCCC2)Cc2ccc3c(c2)OCO3)c1N	i	nt	?	?	i	nt
Cc1ccc(S(=O)(=O)Nc2ccc(-c3nc4ccc(C)cc4s3)cc2)cc1	i	-21%	?	?	i	0%
Cc1ccc(NCc2cccn2-c2nnc(N3CCC(C(=O)NCc4ccc(F)cc4)CC3)s2)cc1	nt	nt	?	18µM*	nt	nt
CCOc1ccccc1Nc1nnc(SCc2nnc(-c3cc(OC)c(OC)c(OC)c3)o2)s1	i	-14%	?	13µM*	?	-6%
Cc1cc(C)c(O)c(-c2cc(C(=O)NCCc3ccc(S(N)(=O)=O)cc3)[nH]n2)c1	i	-24%	-22%	9.2µM*	i	-19%
COCCn1nnnc1C(C(C)C)N(Cc1ccccc1)Cc1cc2cc(OC)ccc2[nH]c1=O (centres undefined)	i	?	?	16µM*	i	?
Brc1ccc(C2=Nn3c(nnc3-c3n[nH]c4c3CCC4)SC2)cc1	0.33µM*	0.65µM*	0.92µM*	0.92µM*	1.2µM*	1.2µM*
SMILES	KB-3-1 cytotox	HT1080 IDH1KD tx	TDP1 cell CPT	TDP1 cell noCPT	KB-V1 MDR tox	HT1080NT lethal
Cc1ccc(C(=O)Nc2cccc(C(F)(F)F)c2)cc1Nc1ncnc2nc[nH]c12	?	-2%	26µM*	21µM*	?	-4%
N#Cc1cccnc1N1CCN(C(=O)COCC(=O)O)CC1	i	1%	1%	-10%	i	2%
CCOc1ccc(-c2nc(CNC(=O)NC3CCCCC3)c(C)o2)cc1	i	nt	-10%	6%	i	nt
Cc1nc2c3cc(Cl)ccc3n(CCN3CCOCC3)c2s1	?	21µM*	?	15µM*	?	23µM*
Cc1c(CCOC(=O)C23CC4CC(CC(C)(C4)C2)C3)sc[n+]1CC(=O)c1ccccc1	?	?	23µM*	21µM*	i	?
Cc1cccc(CC(=O)NCC(=O)NCc2cc(=O)n(C)c(=O)n2C)c1	i	8%	12µM*	?	?	4%
CN(C)C(CNC(=O)CSc1nc2sc3c(c2c(=O)n1C)CCCC3)c1ccccc1 (centres undefined)	i	-20%	23µM*	21µM*	i	-9%
CCOc1ccc2nc(NC(=O)CS(=O)(=O)c3ccc(C)cc3)sc2c1	i	-6%	-14%	16µM*	i	-2%
Cc1nc2nc(SCC(=O)NCc3ccccc3Cl)nn2c(C)c1Cc1ccccc1	i	nt	?	?	i	nt
CCN(CC)C(=O)C1=C(C)N(CCC2=CCCCC2)C(=O)C(CC(=O)NCCCN(C)C)C1 (centres undefined)	i	0%	-3%	-2%	i	3%
c1ccc(NN(Cc2cnccn2)c2ccccc2)cc1	i	-11%	-23%	?	i	0%
CCOC(=O)c1cc(C)n(Cc2cccc(OC)c2OC)c1C	i	-19%	?	?	?	-10%
Cc1ccnc(NC(c2ccsc2)c2ccc3ccc(C)nc3c2O)c1 (centres undefined)	i	15µM*	23%	?	i	?
CCc1ccccc1-n1c(SCC(=O)N2CCCC2)nnc1-c1ccccn1	i	10%	?	20µM*	i	10%
Cc1ccc(C)c(N2CCN(C(=O)C3CCCN(S(=O)(=O)c4cnc[nH]4)C3)CC2)c1 (centres undefined)	i	-3%	?	?	i	0%
COc1cc(/C=C/C(=O)OCC(=O)NCC(=O)Nc2cccc(C)c2C)ccc1OC(F)F	i	0%	-22%	8%	i	1%
